# Assay outcomes deposited in PubChem by National Center for Advancing Translational Sciences (NCATS).
# CtBP-E1A blk: qHTS Assay for Inhibitors of the CtBP/E1A Interaction. 340,000 compounds, 0.49% hits. activity change, % (test concentration not listed). AlphaScreen GST-E1A/His-CtBP binding, 1536-well; hits give low values. CtBP / adenovirus E1A interaction (AlphaScreen); in the data active means activity change below about -65%; inconclusive means mostly about -30% to -63%; further: on the % scale 0 is the no-effect control and ±100 the full control effect
#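 Protein mix (5X: 125 nM each GST-E1A, His-CtBP) was incubated with pinned compound 2 h at 37 deg C in dark, in 50 mM Tris pH 8.0 buffer with 300 mM NaCl. Glutathione donor and nickel acceptor beads followed; AlphaScreen signal read after 1 h.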
# Six1-Eya2 blk: qHTS Assay for Inhibitors of the Six1/Eya2 Interaction; Homeobox protein SIX1 (Homo sapiens) + Protein phosphatase EYA2 (Homo sapiens), …; AlphaScreen GST-Six1/His-Eya2 binding, biochemical; hits give low values; activity change, % (concentration not given with the values); 360,000 compounds, 0.56% hits; AID 651725, 2012; in the data active means activity change below about -65%; inconclusive means mostly about -30% to -63%; further: on the % scale 0 is the no-effect control and ±100 the full control effect
#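 Six1/Eya2 binding was read as AlphaScreen signal after compounds were pinned into GST-Six1 plus His-tagged Eya2 (5X stock 250/500 nM) in pH 8.0 Tris/NaCl/TCEP buffer, beads added, then incubated 1 h, 37 C, dark.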
# BAZ2B inh: qHTS Assay for Inhibitors of BAZ2B | Potency, µM (series often up to 114 µM), inactives show at the top dose activity change, negative = inhibition, most hits filed as inhibitors | Bromodomain adjacent to zinc finger domain protein 2B (Homo sapiens), Q9UIF8 | AlphaScreen BAZ2B-H3K14Ac peptide displacement | 360,000 compounds, 4.4% hits; further: potency means the concentration at half of the fitted maximal effect; on the % scale 0 is the no-effect control and ±100 the full control effect; nearly all actives have a fitted effect of over 60% in size
#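 In this displacement format the biotinylated H3(5-23) peptide acetylated at Lys14 serves as ligand at 50 nM, with BAZ2B at 50 nM in PBS pH 7.4 containing 0.01% Tween-20. Donor and acceptor beads are 10 ug/mL final.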
# HP1b chromo inh: HTS for Inhibitors of HP1-beta Chromodomain Interactions with Methylated Histone Tails. Potency, µM (titrated, usually from 114 µM), without a hit: at the top dose activity change, negative = inhibition, hits mostly inhibitors. 390,000 compounds, 0.56% hits. Chromobox protein homolog 1 (Homo sapiens), P83916. AlphaScreen HP1-beta / biotin-H3K9me3 peptide binding; further: potency means the concentration at half of the fitted maximal effect; nearly all actives have a fitted effect of over 70% in size
#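 HP1-beta protein (50 nM final) preincubated 30 min at room temperature with biotinylated H3(1-18)K9me3 peptide (50 nM) in PBS pH 7.4, 0.01% Tween-20, then compound added for 30 min. AlphaScreen streptavidin donor/nickel chelate acceptor beads (10 ug/mL final), 30 min dark, luminescence read.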
# JMJD2A Tudor inh: qHTS Assay for Inhibitors of JMJD2A-Tudor Domain; Lysine-specific demethylase 4A (Homo sapiens), O75164; AlphaScreen JMJD2A-Tudor / H3K4me3 peptide binding; Potency, µM (top dose mostly 114 µM), without a hit: at the top dose activity change, negative = inhibition, actives largely listed as inhibitors; 390,000 compounds, 4.4% hits; further: potency means the concentration at half of the fitted maximal effect; on the % scale 0 is the no-effect control and ±100 the full control effect; nearly all actives have a fitted effect of over 50% in size
# G9a inh: qHTS Assay for Inhibitors of Histone Lysine Methyltransferase G9a; Histone-lysine N-methyltransferase EHMT2 (Homo sapiens), Q96KQ7; G9a H3K9 monomethylation, AlphaScreen, 2 h; Potency, µM (series often up to 102 µM), inactives show at the highest dose activity, negative = inhibition, usual class: inhibitors; 350,000 compounds, 8.8% hits; further: potency means the concentration at half of the fitted maximal effect; on the % scale 0 is the no-effect control and ±100 the full control effect; nearly all actives have a fitted effect of over 75% in size
#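 AlphaScreen detection with an anti-monomethyl H3K9 antibody quantified product after a 2 h room-temperature reaction containing 500 nM biotinylated H3K9 peptide, 20 µM SAM and 20 nM enzyme, which had been preincubated 15 min with compound.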
# Numbers without * were called inactive; ? = inconclusive; · = no result shown; [ ] = remark or other dose. Compounds with a hit are over-represented: about 10% of the library has one in this group of screens. Unless noted, the call rests on the fitted dose curve; in most records, active means well fitted inhibition curve with a large enough effect; inconclusive means small, poorly fitted or top-dose-only effect; inactive means no such curve, though single readings can be large or run the other way.
SMILES,CtBP-E1A blk,Six1-Eya2 blk,BAZ2B inh,HP1b chromo inh,JMJD2A Tudor inh,G9a inh
COc1ccccc1-n1nnnc1SCC(=O)NC1CC1,2,-2,-1%,28%,-14%,9%
CCOC(=O)c1ccc(N2CCN(c3cc(C)ccc3C)CC2)c(NC(=O)Nc2ccc(Cl)cc2)c1,·,·,-11%,12%,-17%,5%[59 µM]
Cc1ccc(C)c2[nH]c(=O)c(CN(CC3CCCO3)C(=S)NCc3ccco3)cc12 (stereo not given),-9,-8,-31%,19%,-18%,45µM*
Cc1cccc(NC(=O)c2ccc3c(O)c(S(=O)(=O)c4ccccc4)c(=O)[nH]c3c2)c1C,·,·,-24%,-5%,?,?
CCCCC(CCC(=O)O)(C(=O)OCC)c1csc(Nc2ccc(OCC)cc2)n1 (stereo not given),·,-1,?,2%[57 µM],-32%,32µM*
Cc1ccc(-n2c(-c3ccc(Br)cc3)n[nH]c2=S)c(C)c1,-1,-13,·,·,·,·
CCC(=O)Nc1ccc(OCc2cc(C3Nc4ccccc4C(=O)N3Cc3ccccc3)ccc2OC)cc1 (stereo not given),·,·,·,·,-35%,·
O=C(O)c1cccc(NC(=S)N/N=C/c2ccccn2)c1,·,-76*,3.5µM*,14%,25µM*,50µM*
Cc1ccc(NC(=O)CC(c2ccc(F)cc2)N2Cc3ccccc3C2=O)cc1C (stereo not given),·,·,-26%,20%,0%,-16%[59 µM]
CCCCn1c(=NC(=O)c2cccnc2)c(C(=O)OCC)cc2c(=O)n3ccccc3nc21,13,0,1%,-12%,-16%[57.1 µM],0%[12.7 µM]
COc1ccc(-c2cc(C3C4C=CCC(C)C4C(=O)N3Cc3ccccc3)ccc2F)cc1 (stereo not given),·,·,·,13%,-16%,·
Cc1ccc(C(=O)NCC(=O)OCc2cccc(Br)c2)cc1,-3,8,8%,26%,-3%,-2%
CC(C)c1ccc(NC(=S)NNC(=O)c2cccnc2)cc1,-2,-3,2%,14%,-24%,32µM*
O=C(/C=C/c1ccccc1[N+](=O)[O-])NCCCN1CCCC1=O,-2,1,-11%,36%,-9%,3%
CCOC(=O)C1=C(N)Oc2cc(O)ccc2C1c1cccc([N+](=O)[O-])c1 (stereo not given),0,-6,40µM*,-17%,?,·
C/C(CC(=O)Nc1ccccn1)=N\NC(=O)c1ccccc1,·,·,-7%,·,·,16%[59 µM]
COc1ccc(Cn2ccnc2)cc1Br,-1,-6,50µM*,6%,?,?
Cc1ccc(CNc2ncnc3ccc(-c4ccc5c(c4)OCO5)cc23)s1,·,·,·,·,-26%,·
CC(C)N(Cc1ccccc1)C(=O)CN1C(=O)COc2ccc(S(=O)(=O)NC3CCCC3)cc21,1,3,-12%,17%,-20%,3%[59 µM]
COc1ccc(Nc2c(-c3ccc(C)o3)nc3ccc(Cl)cn23)cc1,·,·,-1%,34%,-4%,-12%[59 µM]
O=C(NC1CC1)C1CCN(S(=O)(=O)c2ccc(Cl)cc2)CC1,-3,-2,5%,35%,-5%,-4%
CC(=O)O[C@H]1[C@H](O)[C@H](Oc2c(O)c(C)c3c4c2[C@@H](C)CC[C@@H]4[C@@H](C)C[C@H]3C=C(C)C)O[C@@H](C)[C@H]1O,0,-15,·,-21%,32µM*,·
CN(CCCC(=O)O)c1ccc(N=Nc2ccc([N+](=O)[O-])cc2)cc1,·,?,·,11µM*,22µM*,·
Cc1ccc2scc(N3CCN(c4ccccc4)CC3)c(=O)c2c1,·,·,?,-5%[57 µM],45µM*,?
O=C(NCc1cccs1)c1ccc2c(c1)N(Cc1ccccc1Cl)C(=O)c1ccccc1S2,·,·,2%,25%,1%,-33%[59 µM]
SMILES,CtBP-E1A blk,Six1-Eya2 blk,BAZ2B inh,HP1b chromo inh,JMJD2A Tudor inh,G9a inh
CC/C(=N\NC(=S)Nc1cc(C)ccc1C)c1ccc(OC(F)F)cc1,-16,-26,?,?,?,3.2µM*
Cc1cc(Cl)c(OCCCN2CCCCC2)c(Br)c1,1,2,50µM*,?,28µM*,?
CCOc1ccccc1N(CC(=O)NCCSc1ccccc1)S(=O)(=O)c1ccccc1,·,·,-7%,4%,-11%,-31%[59 µM]
O=c1c(S(=O)(=O)c2ccccc2)cn(Cc2cccc(F)c2)c2cc(N3CCOCC3)c(F)cc12,·,·,-10%,21%,-12%,-2%[59 µM]
COc1ccc(-c2ccc(SCC(=O)c3ccc(F)cc3)nn2)cc1OC,-18,?,4%,14%,-11%,35µM*
C=CCNC(=O)N1CCCC(C(=O)c2cccc(OC(C)C)c2)C1 (stereo not given),4,-5,3%,28%,-3%,17%
O=C(NCCN1CCNCC1)c1ccccc1O,·,9,·,67%,-19%,·
COc1ccc(-c2nc3ccccc3s2)cc1NC(=O)c1cccc(F)c1,·,·,?,-1%,-26%,-44%[59 µM]
NC(N)=[N+]1CCc2ccccc2C1,·,·,·,·,·,3.2µM*
CCOC(=O)C1(CCOC)CCN(C(=O)c2sccc2C)CC1,·,2,-1%,24%,-3%,21%
Cc1cccc(NC(=O)c2cnn(-c3ccc(F)cc3)c2C2CCNCC2)c1C,-12,-15,4%,10%,-20%,35µM*
O=c1cc(-c2ccccc2)[nH]n1-c1ccc([N+](=O)[O-])cc1,17,-5,45µM*,?,35µM*,?
COc1ccc(NC2c3ncccc3C(=O)N2Cc2cccs2)cc1 (stereo not given),·,0,71µM*,?,?,50µM*
CCn1c(=O)c2c(n3c(=S)[nH]nc13)-c1ccccc1CC21CCCCC1,4,-5,-34%,-14%,18µM*,1.6µM*
Brc1ccc(-c2csc(N3CCCCC3)n2)cc1,·,·,23%,·,·,5%[12.7 µM]
Cc1ccc(S(=O)(=O)N2CCC(C(=O)NC3CCCC3)CC2)cc1Cl,2,-15,1%,18%,100µM*,-7%[59 µM]
COc1ccc(NC(=O)CSc2nc(-c3ccco3)nc3cc(=O)[nH]n23)cc1,·,·,79µM*,22%,-10%,2%[59 µM]
O=C(Nc1ccc2oc(-c3cccnc3)nc2c1)c1ccc2c(c1)OCCO2,2,-9,79µM*,-3%,89µM*,14µM*
Cc1ccc(OCC(=O)NNC(=O)c2cccnc2)cc1C,1,-2,-7%,48%,-11%,·
